Results filed as inconclusive are left out. A number with no mark means an inactive call. The call rests on the fitted dose curve; in most records, active means well fitted activation curve with a large enough effect; inconclusive means small, poorly fitted or top-dose-only effect; inactive means no such curve, though single readings can be large or run the other way.
Target: Rap guanine nucleotide exchange factor 3 (Homo sapiens) (UniProt O95398)
Assay: Confirmatory qHTS for agonist of cAMP-regulated guanine nucleotide exchange factor 3 (EPAC1) (AID 1645881);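 further: EPAC1 catalysed release of BODIPY-GDP from Rap1B seen as fluorescence loss; 100% = effect of cAMP agonist control; nearly all actives have a fitted effect of over 75% in size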
Settings: EPAC1 Rap1B BODIPY-GDP exchange fluorescence; series mostly up to 154 µM; activation: at the top concentration

Rap guanine nucleotide exchange factor 3 (Homo sapiens), sequence (O95398 whole entry, looked up): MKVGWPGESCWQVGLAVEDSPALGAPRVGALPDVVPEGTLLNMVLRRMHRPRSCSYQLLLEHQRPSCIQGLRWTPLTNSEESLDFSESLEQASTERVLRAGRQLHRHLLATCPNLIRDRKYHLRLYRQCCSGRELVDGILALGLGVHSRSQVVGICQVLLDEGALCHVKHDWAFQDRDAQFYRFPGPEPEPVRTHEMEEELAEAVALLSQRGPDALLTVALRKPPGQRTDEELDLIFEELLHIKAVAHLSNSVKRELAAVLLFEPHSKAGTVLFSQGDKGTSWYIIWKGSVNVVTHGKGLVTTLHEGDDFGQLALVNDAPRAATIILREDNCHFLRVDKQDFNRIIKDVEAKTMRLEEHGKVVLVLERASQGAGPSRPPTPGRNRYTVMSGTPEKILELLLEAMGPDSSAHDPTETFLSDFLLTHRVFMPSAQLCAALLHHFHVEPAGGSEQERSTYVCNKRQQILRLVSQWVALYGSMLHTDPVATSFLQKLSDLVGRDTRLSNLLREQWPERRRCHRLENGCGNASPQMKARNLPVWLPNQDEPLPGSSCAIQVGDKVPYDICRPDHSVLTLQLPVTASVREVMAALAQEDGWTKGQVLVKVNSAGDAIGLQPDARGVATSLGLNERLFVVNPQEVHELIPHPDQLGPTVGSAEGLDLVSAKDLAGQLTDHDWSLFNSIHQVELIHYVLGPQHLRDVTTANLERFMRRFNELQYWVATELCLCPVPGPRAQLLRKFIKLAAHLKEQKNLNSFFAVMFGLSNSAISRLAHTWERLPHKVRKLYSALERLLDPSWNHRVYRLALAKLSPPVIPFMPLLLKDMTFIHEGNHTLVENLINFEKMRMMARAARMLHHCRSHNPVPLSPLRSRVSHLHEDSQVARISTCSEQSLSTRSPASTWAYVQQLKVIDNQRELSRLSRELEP

Structure (SMILES) | activation [%]
CCc1nnc(NC(=O)c2ccc(-c3cccc(C(F)(F)F)c3)o2)s1 | -5.72
CCc1ccc(NC(=O)COC(=O)CCC2CCCC2)cc1 | 6.31
O=S(=O)(N/N=C/c1cccnc1)c1ccc(Cl)c(Cl)c1 | -15.3
Cc1ccc(NC(=O)Cn2nnc(-c3nc(-c4ccncc4)no3)c2N)c(C)c1 | -10.9
Cn1cc([C@]2(O)C(=O)Nc3c(F)cccc32)c2ccccc21 | 9.89
c1ccc(NN(Cc2cnccn2)c2ccccc2)cc1 | 11.2
C=CCOc1ccc(C2N3CC4(CC)CN2CC(CC)(C3)C4=O)cc1 (stereo not drawn) | 11.1
COc1ccc(C2c3ccsc3CCN2C(C)=O)cc1 (stereo not drawn) | 10.3
O=S(=O)(NCC1(N2CCOCC2)CCCCC1)c1ccc(Cl)cc1C(F)(F)F | 11.1
COC(=O)c1cc(Br)c(=O)n(CCc2ccc(F)cc2)c1 | 7.61
COc1cc(NS(=O)(=O)c2cc3[nH]c(=O)c(=O)[nH]c3cc2C)cc(OC)c1OC | -0.453
CSc1ccc(CC2C(=O)Nc3ccccc32)cc1 (stereo not drawn) | 9.73
COc1c(O)cc2oc(-c3ccc(O)c(O)c3)cc(=O)c2c1O | 1.86
COc1cccc(-n2ccn(CC(=O)NCc3ccc(C)cc3)c(=O)c2=O)c1 | 14.3
COc1cccc(-c2nc(SCC(=O)Nc3nc(-c4ccccc4)c(C)s3)[nH]c(=O)c2C#N)c1 | -18.5
Cc1ccccc1N=C(c1ccccc1)C1C(=O)c2ccccc2C1=O | 15.7
CCOc1cc(/C=C2\SC(=S)N(NS(=O)(=O)c3ccc(C)cc3)C2=O)ccc1O | 5.74
NS(=O)(=O)c1ccc(N=Nc2c[nH]c(=O)c(O)c2)cc1 | 0.472

— PubChem BioAssay (NCATS)
